Reference: PubChem BioAssay (EPA / NIEHS)
Results filed as inconclusive are left out. The source made the active and inactive calls. The calls were made as follows: active = hit-call score of the fitted dose curve at least 0.9, where 1 is the maximum; inconclusive = response in the unintended direction; inactive = score below 0.9.

Experiment: CCTE_Shafer_MEA_dev_bursting_electrodes_number: CCTE's Neural Network Formation Assay for Number of Bursting Electrodes, Shafer Lab (AID 2284043);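 as to AC50: potency is for loss of bursting electrodes relative to DMSO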
In short: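 Primary rat cortical neurons plated on 16-electrode MEA wells, exposed from day 0 with compound renewed at DIV 5 and 9. Electrodes bursting ≥1 burst per 2 min counted on days 5, 7, 9 and 12; trapezoidal AUC across days, fitted for loss versus DMSO.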

SMILES | AC50 | outcome
CC(C)Cc1ccc(C(C)C(=O)O)cc1 (stereo not drawn) | 2.98 µM (active) | –
N#CCCNCCC#N | – | inactive
CCCCC(CC)COC(=O)COc1ccc(Cl)cc1C (stereo not drawn) | – | inactive
